Compounds with a hit are over-represented: about 19% of the library has one in this group of screens.
HT1080NT lethal – kills 2HG-producing HT-1080-NT fibrosarcoma cells. Potency, µM (top dose mostly 46.1 µM), hits mostly cytotoxic. HT-1080-NT fibrosarcoma viability, CellTiter-Glo ATP luminescence, 48 h. actives 1.6% (n = 360,000). AID 686970;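 note: NT is the 2HG producing partner of a matched IDH1 knockdown line; nearly all actives have a fitted effect of over 55% in size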
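Viability of the 2HG-overproducing fibrosarcoma line after 48 hours of compound exposure at 37 degrees C was determined by luminescence with CellTiter-Glo, and concentration-effect curves were then fitted and categorized.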
HT1080 IDH1KD tx – kills HT-1080 cells with IDH1 knockdown; Potency, µM (top dose mostly 46.1 µM), hits mostly cytotoxic; actives 2% (n = 360,000); HT-1080 IDH1 knockdown viability, ATP luminescence, 48 h
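Cytotoxicity counter-line: IDH1KD HT-1080, 48 h, CellTiter-Glo. Curves classed by r2, magnitude and activity.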
IL-1B inflam inh – inhibitors of inflammasome signaling (IL-1 beta secretion); THP-1 LPS/ATP IL-1B secretion, AlphaLISA, 16 h; active compounds read low; activity change, % at 57.5 µM; actives 4.7% (n = 360,000); in the data active = activity change below about -50%; inconclusive = mostly about -30% to -49%
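Secreted IL-1B measured by AlphaLISA bead assay after 16 h compound exposure of THP-1 cells; compounds (final up to 57.5 uM) added 1 h before LPS (250 ng/mL) and ATP (1.25 mM) stimulation; lower signal means less secretion.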
DT40 TDP1 CPT – DT40-hTDP1 cell growth loss with CPT | AID 686979 | chicken DT40 Tdp1-/-;hTDP1 cells + 20 nM CPT, ATP luminescence, 48 h | Potency, µM (titrated, usually from 46.2 µM), usual class: inhibitors | actives 12% (n = 420,000); note: nearly all actives have a fitted effect of over 55% in size
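Cell growth measured by CellTiter-Glo luminescence after a minimum 48 h, 37 C compound exposure with 20 nM CPT in Tdp1-knockout DT40 cells stably expressing hTDP1, seeded 400/well; qHTS titration format.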
DT40 TDP1 no CPT – qHTS for Inhibitors of human tyrosyl-DNA phosphodiesterase 1 (TDP1): qHTS in cells in absence of CPT. actives 15% (n = 420,000). Potency, µM (series often up to 46.2 µM), hits mostly inhibitors. DT40 Tdp1-/- hTDP1 cells, no CPT, ATP luminescence, 48 h. AID 686978, 2013; note: nearly all actives have a fitted effect of over 55% in size
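No-CPT arm: Tdp1-/-;hTDP1 DT40 cells (400/well) plus compounds, incubated ≥48 hr at 37 °C. Readout CellTiter-Glo luminescence.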
Hits are given with their value; n = inactive; u = inconclusive; x = not tested or not shown; ! = a repeat was not active; [ ] = another dose, or the depositor's remark. Unless noted, calls come from the whole dose curve; as a rule, active = well fitted curve in the direction sought with a large enough effect; inconclusive = small, poorly fitted or top-dose-only effect, or another doubt; inactive = no such curve, though single readings can be large; an effect the other way counts as inactive or inconclusive.

SMILES | HT1080NT lethal | HT1080 IDH1KD tx | IL-1B inflam inh | DT40 TDP1 CPT | DT40 TDP1 no CPT
C/C(=N\N=C(/C)c1cccc(N)c1)c1cccc(N)c1 | n | n | n | n | n
CN(C(=O)COC(=O)c1cc(S(=O)(=O)N2CCOCC2)ccc1F)C1CCS(=O)(=O)C1 (configuration not stated) | n | n | n | n | n
CCC1(C)Cc2ccccc2/C(=C/C(=O)N2CCCCC2)N1 (configuration not stated) | n | n | n | 18µM | 21µM
Cc1ccsc1/C=N/NC(=O)c1nnn(-c2nonc2N)c1-c1ccccc1 | n | n | -92 | n | n
O=C(c1ccc(S(=O)(=O)Cc2ccccc2Cl)c([N+](=O)[O-])c1)N1CCOCC1 | u | n | -100 | 21µM | 21µM
O=C(CSc1nnc(C2CC2)n1CC1CCCO1)Nc1ccc(Cl)cc1 (configuration not stated) | n | n | n | n | n
COc1ccc(C/C(C)=N/NC(=S)Nc2ccc(Cl)cc2)cc1 | n | n | n | 15µM | 12µM
COc1ccc(N2CCN(C(=O)C(NC(=O)c3c(F)cccc3F)C(C)C)CC2)cc1 (configuration not stated) | n | n | n | u | u
N#CC1=C(Nc2ccccc2)SC=C(c2ccc(Cl)c(Cl)c2)N=C1N1CCOCC1 | n | n | -80.2 | 13µM | u
COc1ccccc1-c1cc(C(F)(F)F)nc(S(=O)(=O)CCCC(=O)O)n1 | 11µM | 8.9µM | -87 | 14µM | u
Cc1ccc(NC(=S)c2nc3ccccc3[nH]2)c(C)c1 | n | n | n | u | u
CCC(C)n1cnc2c(c1=O)c1nc3ccccc3nc1n2Cc1ccc(OC)cc1 (configuration not stated) | u | n | n | u | 15µM
COc1cc(Cc2ccc(N)c(OC)c2)ccc1N | n | n | n | u | n
CCCCCCOc1ccc(/C(N)=N/O)cc1 | n | n | n | 16µM | 21µM
COc1ccc(C(C)=O)cc1Cn1c(C)c(C(=O)NCc2cccc(Cl)c2)sc1=O | n | n | n | u | 20.6µM
CC(C)c1nc2sc(C(=O)O)c(N)c2c2c1CCCC2 | n | n | n | n | n
CCCCCCOC(=O)Sc1nc2ccccc2o1 | n | n | n | n | n
CN(Cc1ccccc1)c1nc(N)c([N+](=O)[O-])c(NCc2ccccc2)n1 | u | u | -51 | u | u
CC(C)(C)NC(=O)CCN(/N=C/c1ccccc1)C1=NS(=O)(=O)c2ccccc21 | n | n | n | u | 16.4µM
N#C/C(=C\c1cccs1)C(=O)Nc1nccs1 | n | n | n | u | 2.9µM
O=C(COC(=O)C1CCN(S(=O)(=O)c2ccc3c(c2)OCCO3)CC1)Nc1cccc2ccccc12 | n | n | n | n | n
CCOc1ccc(-c2nnn(CC(=O)N3CCCC(C)C3)n2)cc1 (configuration not stated) | n | n | n | n | n
Cc1nn(-c2ccc(N3CCCCC3)nn2)c(C)c1CCC(=O)Nc1ccc(F)cc1F | x | x | x | 16µM | 18µM
CC(C)CC(NS(=O)(=O)c1cc(C(=O)O)ccc1Cl)C(=O)O (configuration not stated) | u | n | n | n | n
CN1CCC[C@H]1CCNC(=O)c1c(-c2ccsc2)sc2ccccc12 | n | n | n | n | n
SMILES | HT1080NT lethal | HT1080 IDH1KD tx | IL-1B inflam inh | DT40 TDP1 CPT | DT40 TDP1 no CPT
COc1ccc2c(c1)OC[C@H]1[C@H]2N2C(=O)CN(Cc3ccccc3)C(=O)[C@@]2(C)[C@H]1c1ccccc1 | n | n | -54.3 | 18.4µM | u
CCOc1ccc(NC(=O)N2CC=C(c3c[nH]c4ccccc34)CC2)cc1 | x | x | x | 3.66µM | 2.31µM
COC(=O)[C@@H]1C[C@@]2(O)[C@@H](O)[C@@H](O)[C@@H](O)C[C@H]2N1Cc1ccc(-c2ccccc2)cc1 | n | n | x | u | n
CCOc1ccc(CCNC(=O)C2CCCN(S(=O)(=O)N3CCOCC3)C2)cc1OCC (configuration not stated) | n | n | n | n | n
CC1(Cc2ccc3c(c2)OCO3)C(=O)Nc2c(Cl)ccc(Cl)c21 (configuration not stated) | n | u | n | u | 23.1µM
COC(=O)c1sccc1NC(=O)CN(C)NS(=O)(=O)c1ccc([N+](=O)[O-])cc1 | n | n | n | u | u
Cc1ccc(C)c(N2CCN(C(=O)c3cccn3-c3nnc(N4CCCCC4)s3)CC2)c1 | x | x | x | u | 14.6µM
CC(=O)c1c(C)oc2ccc(N(C(C)=O)S(=O)(=O)c3ccc(F)cc3C)cc12 | n | n | n | 12µM | 16µM
CC(NC(=O)CCNS(=O)(=O)c1ccc2c(c1)oc(=O)n2C)c1ccccc1 (configuration not stated) | n | n | n | n | n
COC(=O)[C@@]12C[C@@H](CC(=O)NCCCN3CCCC3=O)C(=O)N(CCc3ccc(OC)c(OC)c3)C1=CCC(C)(C)C2 | n | n | n | n | n
C[C@@H]1CN([C@@H](C)CO)C(=O)CCCn2nncc2CO[C@H]1CN(C)C(=O)Cc1ccccc1 | n | n | n | n | n
CN1C(=O)C2(Nc3ccccc3-c3nc4ccccc4n32)c2ccccc21 (configuration not stated) | n | n | n | n | n
Cc1cccc2cc(C#N)c(SCC(=O)N3CC(=O)Nc4ccccc43)nc12 | u | u | n | 2.6µM | 2.1µM
O=c1cc(CCc2ccccc2)oc2cccc(O)c12 | n | n | n | n | n
O=C(NNc1ccc(Cl)nn1)c1ccc(Cl)cc1 | n | n | n | n | n
Cc1nc(C(F)(F)F)ccc1C(=O)Nc1ccccc1F | n | n | n | n | n
CCCN(CC(=O)Nc1ccccc1OC)C(=O)Cc1ccc2c(c1)CCC2 | n | n | n | 18µM | u
CCCCN(CCCNC(=O)c1cc(Nc2ccc(OC)c(OC)c2)nc2ccccc12)c1ccccc1 | x | x | x | 14.6µM | 13µM
O=C(Nc1cccc(-c2nnc(-c3ccco3)o2)c1)C(c1ccccc1)c1ccccc1 | n | n | n | u | 16µM
O=C(O)c1ccc([N+](=O)[O-])cc1-c1cc([N+](=O)[O-])ccc1C(=O)O | n | n | n | n | n
COc1ccc(CCNC(=S)Nc2cccc(C)c2C)cc1 | n | n | n | u | u
COc1ccc(-c2cn(Cc3ccc([N+](=O)[O-])cc3)nn2)cc1 | n | n | n | u | u
CC(Oc1ccccc1)c1ccnc(N)n1 (configuration not stated) | n | n | n | n | n
Cc1cccc(Nc2nc(N)nc(CCl)n2)c1 | 3.7µM | u | -106 | 13µM | 21µM
O=C1CCC/C(=N/Nc2ccc(Cl)cc2)C1 | n | n | n | 16µM | 7.3µM
CC1=C(C(=O)N(C(C)C)C(C)C)CC(CC(=O)NCC2CCCCC2)C(=O)N1Cc1ccc(F)cc1 (configuration not stated) | n | n | u | 16µM | 18µM
CCN1CCN(C(=O)C2CCCN(c3ncnc4c3nc3n4CCCCC3)C2)CC1 (configuration not stated) | n | n | n | n | n

High-throughput results: PubChem BioAssay, National Center for Advancing Translational Sciences (NCATS)
